# Reference: ChEMBL document CHEMBL4513216, “Probing the Open Global Health Chemical Diversity Library for Multistage-Active Starting Points for Next-Generation Antimalarials” (ACS Infect Dis, 2020)
# Screen size: about 65,000 compounds; about 2,100 (3.2%) showed an effect of 50% or more. The median lay at about -52%. The entries come from a sample that favours strong results as a whole.
# Tested on: Plasmodium falciparum
# Assay: Screen against P. falciparum Asexual Blood Stage (ABS), at 5uM
# Format: functional, Dd2
# Settings: tested at 5 uM
row,SMILES,INHIBITION [%]
1,NCC1Cc2cc(-c3cncc(C(=O)N4CCOCC4)n3)cc(Cl)c2O1 (configuration not stated),-15.2
2,CNC(=O)C1Cn2ccnc2C2(CCN(Cc3nccs3)CC2)O1 (configuration not stated),-118
3,CCOC1COC2(CCN(C(=O)c3cccc(C)n3)CC2)C1 (configuration not stated),-46
4,Cc1c(C(=O)NCC(C)C)nnn1-c1cccc2c1CCN(C)C2,26.2
5,CNC(=O)c1cn2cc(-c3ccc(F)cc3)n(CC=C(C)C)c(=O)c2n1,39.1
6,CCC1c2ccsc2CCN1Cc1cc2c(cc1OC)OCCO2 (configuration not stated),67.3
7,CCS(=O)(=O)NCc1nc(C)cc(N2CCCCC2)n1,-38.7
8,CCC(NCc1ccccc1)c1ccccc1OCC(=O)NC (configuration not stated),65.6
9,CCOc1nc2cnccc2n(CC(=O)NCc2ccc(C)cc2)c1=O,-10.3
10,CCn1cc(CNCC(c2ccc(C)s2)N2CCOCC2)cn1 (configuration not stated),65.7
11,CN(C)C(=O)CN1C[C@H]2CC[C@@H](C1)N(C(=O)CCn1cncn1)C2,-87.6
12,FC(F)c1nnc2ccc(N3CCC4(CCCCC4)C3)nn12,61.4
13,O=C(c1ccco1)N1CCC12CCN(c1ncc(F)cn1)CC2,-79.7
14,COc1ccc(C(C)NCc2c[nH]nc2C)cc1OC (configuration not stated),-59.7
15,O=C1CO[C@@H]2CN(S(=O)(=O)c3ccc(F)cc3)C[C@H]2N1,-28.2
16,CN(C)CCOCC1CN(Cc2cccs2)Cc2ccnn2C1 (configuration not stated),63.4
17,Cc1cc(CN2CCCC2Cn2cccn2)no1 (configuration not stated),-13.9
18,Cc1ccc2nc(CN3CCCCC3CCn3cccn3)cn2c1 (configuration not stated),-63.2
19,Cc1nc(C)n(CC2CCCN2Cc2cn3ccsc3n2)n1 (configuration not stated),-20.5
20,CC(C)n1nc(Cn2cccc2)c2c1CN(Cc1ccoc1)C2,-92.6
21,CNc1nc(C(=O)N2CCN(c3ccc(Cl)c(Cl)c3)CC2)cs1,-3.09
22,CN(C)C(=O)N1CCC(C2C(=O)Nc3ccccc32)CC1 (configuration not stated),60
23,CCN1CCC(CC(=O)NCc2nc(C)cc(C)n2)CC1,-46.7
24,CC1CCN(S(=O)(=O)c2cccn(CC(=O)NC(C)(C)C)c2=O)CC1,-129
25,CN(CCc1ccccc1)c1cnn(C)c(=O)c1Br,-12.3
26,COCCN1CCN(C(=O)NC2CC2)Cc2ccc(C)nc21,-51.3

row,SMILES,INHIBITION [%]
1,CCOC(=O)N1CCN(c2nc(NCCCO)c3ccccc3n2)CC1,-50.8
2,COc1cccc(C=CCCN2CCCN(C(C)=O)CC2)c1,-13
3,CCC(Nc1nc(C)nc2onc(C)c12)c1nc(C)c(C)s1 (configuration not stated),-38.1
4,COCc1ccccc1CNc1nnc(C)c(C)c1C#N,-155
5,CCC(CC)C(=O)Nc1ccc2oc(=O)n(CCN(C)C)c2c1,25.5
6,N#Cc1ccc(N2CCCC3(CCN(c4cccnc4)CC3)C2)cc1,-71.3
7,Cc1ccc(C(C)N(C)Cc2nc3c(cnn3C)c(=O)[nH]2)cc1 (configuration not stated),-137
8,Cn1cnnc1C1CCCN(C(=O)NCCn2ccnc2)C1 (configuration not stated),-164
9,Cc1cc(C)cc(OCCN(C)C2CCOC2=O)c1 (configuration not stated),-68.2
10,CS(=O)(=O)N1CC2(CCN(C(=O)c3ccncc3)CC2)c2ccccc21,-67.5
11,CC(C)Nc1nc2c(c(N(C)C)n1)CCN(Cc1nccn1C)CC2,54.5
12,O=C(CCC(=O)N1CCCC1c1cccs1)N1CCc2sccc2C1 (configuration not stated),-117
13,CN(C)c1nc2c(c(N3CCc4ccccc4C3)n1)CCNC2,31.4
14,CC(=O)Nc1nc2c(s1)C(C)(C)Nc1ccccc1S2,-58.4
15,O=C(NCc1cc[nH]n1)NCC(O)c1ccc(F)cc1 (configuration not stated),3.65
16,CC(C)NC(=O)c1sc2ccccc2c1C1CCC(CN)CC1 (configuration not stated),0.324
17,COCCN1C[C@@H]2CN(c3cc(OC)ncn3)CCC[C@]2(C(=O)O)C1,-84
18,CC1=C[C@@H](CN2CCCC2)[C@H](C(C)C)C[C@H]1Cc1nnc(C)o1,0.0851
19,Cc1ccc(S(=O)(=O)N2CCC(S(C)(=O)=O)CC2)cc1C,-1.8
20,CCCn1cc(NC(=O)c2cccnc2O)ccc1=O,-8.23
21,CC(C)(C)c1nc(NS(=O)(=O)c2cccc(F)c2)no1,-71.4
22,CCN(Cc1nc(COC)no1)Cc1cc2ccc(F)cc2[nH]c1=O,62.2
23,CC(O)CNCc1ccc(OCc2ccc3c(c2)OCCO3)cc1 (configuration not stated),-169
24,Cc1cc(-c2nn(C)c(Cl)c2CN2CCOCC(O)C2)no1 (configuration not stated),-22.3
25,Cc1cc(C)nc(N(C)CCN(C)C2CCCC2)n1,28
26,Cc1ccc(OC2(C(=O)NC(C)c3csc(C)n3)CCNCC2)cc1 (configuration not stated),11.3

row,SMILES,INHIBITION [%]
1,CN1C(=O)CCC12CCC(NCc1ccsc1)CC2 (configuration not stated),-30.4
2,CNS(=O)(=O)c1cccc(C(C)NCc2cccc(O)c2)c1 (configuration not stated),3.69
3,Cc1c(Cl)c(CN2CCCC2Cn2cncn2)nc2ccccc12 (configuration not stated),16.2
4,CN(Cc1ccoc1)C(=O)CN1C(=O)OC(C)(C)C1=O,-47.7
5,O=C(N[C@]12CC1CN(C(=O)c1ccco1)C2)c1ccco1 (some centres not stated),37.7
6,COCCN1CCCC1c1nccnc1Nc1nccs1 (configuration not stated),1.36
7,CN(C(=O)Nc1ccncc1)C1CCN(c2ccccc2)C1=O (configuration not stated),51
8,O=C(Cc1ccccc1)C1CCCN(Cc2cncn2C2CCCC2)C1 (configuration not stated),57.8
9,Cc1cccc(C2(C(=O)NCC3CN(C)CCO3)CC2)c1 (configuration not stated),0.579
10,CO[C@@H]1c2ccccc2C2(CCN(C(=O)CNC(=O)C(C)C)CC2)[C@H]1O,-62.3
11,CN1CCN(C(=O)c2nc3c(o2)CN(C(=O)c2cccnc2)C3)CC1,-0.0268
12,Cc1ccc(NC(=O)Nc2cnc(N3CCN(C)CC3)nc2)cc1,59.3
13,COc1ccc2c(c1)C(=O)NC1(CC2)CCN(Cc2ccc(F)cc2)C1 (configuration not stated),66.7
14,COc1cc(NC(=O)N2CCCC2c2nncn2C)ccc1Br (configuration not stated),-53.7
15,CC(C)[C@@H]1CN(S(=O)(=O)Cc2ccccc2)C[C@H]1C(=O)O,-80.4
16,CC1=N[C@@]2(CC[C@@H]3CN(Cc4ccccc4F)C[C@@H]32)C(=O)N1CC1CC1,67.6
17,Cc1noc([C@@H]2C[C@H]3OCC[C@H]3N(Cc3cc(C)c(C)o3)C2)n1,-151
18,Cc1nc(C)n(CC2CCCCN2Cc2nc(-c3ccco3)no2)n1 (configuration not stated),61.7
19,N#Cc1ccc(N2CCCC3(CCN(c4cncnc4)C3=O)C2)nc1 (configuration not stated),-38.5
20,Cc1cccc(-c2noc(CN3CCn4c(nnc4C4CC4)C3)n2)c1,-35.8
21,Cc1ccc(-c2cc(CNc3ncnc4c3CCNCC4)no2)cc1,63.5
22,Cn1cc(NC(=O)Cn2cc(-c3ccccc3)ncc2=O)cn1,-15.3
23,CNS(=O)(=O)c1cccc(C(C)NCc2ccncc2)c1 (configuration not stated),-51.1
24,CCn1cc(CNCC(c2ccc(Cl)cc2)n2cccn2)cn1 (configuration not stated),60.8
25,Cc1ccc(-c2nc(CSCCC(=O)NC(N)=O)co2)c(C)c1,-115
26,CC(C)CCN1CCc2[nH]nc(C(=O)N3CC=CC3)c2C1,-95.1

row,SMILES,INHIBITION [%]
1,COc1ccc(CNCCc2cc(F)cc3c2OCOC3)cc1OC,21.3
2,O=C(O)c1cc(S(=O)(=O)Nc2ccc(F)cc2F)cc2c1OCCO2,-20.9
3,O=C(C1CC1)N1CCc2ccccc2C12CCNCC2,-55.8
4,Cc1cccc(NC2CCc3c2[nH]c(=O)n(C2CCCCC2)c3=O)c1C (configuration not stated),-28.8
5,Cc1nccn1CCCn1cncc1-c1ccc2c(c1)CCCN2C,-15.5
6,CN(C)c1ccc(C(=O)N2CCCC(n3cccn3)C2)cn1 (configuration not stated),-240
7,COc1ccc(C(CNC(=O)c2c(C)noc2C)N(C)C)cc1 (configuration not stated),-125
8,CCSc1ncc(-c2cc(C3CC3)nc(N)c2C#N)cn1,4.79
9,CC(=O)N1CCCC1c1ccnc(Nc2cncnc2)n1 (configuration not stated),-101
10,Cc1ccc(-c2nccn2-c2ccc(OC3CCN(C)CC3)cc2)o1,55.1
11,COCC(=O)N1CCC2(C1)c1ccccc1S(=O)(=O)N2C (configuration not stated),-58.6
12,Cc1nc(COC[C@@]23CCC[C@@H]2CN(Cc2cnn(C)c2)C3)cs1,-28.9
13,COC[C@@]12CCO[C@@H]1CCN(Cc1ccc(C)s1)C2,-35.8
14,Cc1cnc(N2CCC(OCCN3CCCCC3)C2)nc1C (configuration not stated),23.5
15,Cc1noc(C(C)C)c1C(=O)NCC1CCCN1Cc1ccccc1 (configuration not stated),65.7
16,c1cc(-c2cnccn2)cc(-c2ccn(CCCN3CCCCC3)n2)c1,21.9
17,Cc1cnn(CC2CCN(CC(O)CN3CCC(C)CC3)CC2)c1 (configuration not stated),63.8
18,CCCN1CCC(NC(=O)c2csc(C)c2C)CC1,-48.6
19,CN(C)C(CNS(=O)(=O)c1ccc(F)cc1F)c1cccn1C (configuration not stated),31.8
20,O=C(NCc1ccco1)c1cc(N2CC[C@@H](O)C2)ccn1,-217
21,CC(=O)N1CC[C@H](c2nc3cc(C)ccc3o2)C1,-68.8
22,COc1c(CNCC(O)c2cccc(F)c2)c(C(C)C)nn1C (configuration not stated),63.5
23,COc1ccc(S(=O)(=O)NC(=O)COc2ccc3c(c2)CCC3)cc1,-119
24,Cc1c(-c2cc(C(F)(F)F)nc(N3CCC(N)CC3)n2)cnn1C,22.7
